# Assay results reported in PubChem BioAssay AID1851 (National Center for Advancing Translational Sciences (NCATS), 2009).
# Among all 16,000 compounds or so, about 5,800 (36%) were called active. Another 23% or so got no clear call; they are omitted. The call rests on the fitted dose curve; in most records, active means well fitted curve in the direction sought with a large enough effect; inconclusive means small, poorly fitted or top-dose-only effect, or effect the other way; inactive means no such curve, though single readings can be large or run the other way. The list shows a part of the results.
# Molecular target: Cytochrome P450 2C19 (Homo sapiens) (UniProt P33261)
# Test: Cytochrome panel assay with activity outcomes
# Details: recombinant CYP, pro-luciferin dealkylation, luminescence, p450-cyp2c19; series mostly up to 57.1 µM; activity, negative = inhibition: at the top concentration
# On the % scale 0 is the no-effect control and ±100 the full control effect.
# Sequence of Cytochrome P450 2C19 (Homo sapiens) (P33261 whole entry, looked up): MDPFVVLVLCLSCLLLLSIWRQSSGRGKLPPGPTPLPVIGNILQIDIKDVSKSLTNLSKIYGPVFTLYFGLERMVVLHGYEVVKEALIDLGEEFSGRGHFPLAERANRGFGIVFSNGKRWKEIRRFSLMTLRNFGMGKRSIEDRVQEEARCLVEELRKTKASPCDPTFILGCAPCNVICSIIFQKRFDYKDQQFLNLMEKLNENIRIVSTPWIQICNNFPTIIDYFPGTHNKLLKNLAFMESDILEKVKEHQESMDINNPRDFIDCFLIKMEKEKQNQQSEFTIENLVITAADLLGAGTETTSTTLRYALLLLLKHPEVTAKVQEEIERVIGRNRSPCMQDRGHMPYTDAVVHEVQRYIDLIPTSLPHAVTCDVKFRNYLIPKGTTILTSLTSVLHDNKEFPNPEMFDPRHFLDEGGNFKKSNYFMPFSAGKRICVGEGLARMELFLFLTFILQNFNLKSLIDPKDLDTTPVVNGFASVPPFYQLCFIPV
Compound,"activity, negative = inhibition",AC50
CN(CC(=O)Nc1cccc2c1CCCC2)S(=O)(=O)c1ccc(Br)cc1,–,5.01 µM (active)
Cc1c(NC(=S)N/N=C/c2ccc(O)cc2)c(=O)n(-c2ccccc2)n1C,-16.2% (inactive),–
NC(=O)c1ncn([C@@H]2O[C@@H](CO)[C@@H](O)[C@H]2O)c1O,20.9% (inactive),–
CC[C@](N)(CCC(=O)O)C(=O)O,-20.8% (inactive),–
CCN(/C=N/c1sc2c(c1C#N)CCCCC2)CC,–,1.26 µM (active)
CN(C)C(=O)c1ccc(-c2ccc3ncnc(N4CCC(C(=O)O)CC4)c3c2)cc1,6.88% (inactive),–
O=C(Nc1cccc(-c2cnc3ccccc3n2)c1)c1ccc(Cl)cc1,12.6% (inactive),–
COc1ccccc1CNc1ncncc1-c1ccc(C(=O)N(C)C)cc1,-41.5% (inactive),–
c1ccc(-c2c3ccccc3nc3[nH]c4ccccc4c23)cc1,–,10 µM (active)
O=C(Nc1cccc(NC(=O)N2CCN(c3ccccc3)CC2)c1)N1CCN(c2ccccc2)CC1,–,5.01 µM (active)
CCN1CCCC1Cn1cnc2c([nH]c3ccc(C)cc32)c1=O (centres undefined),-42.8% (inactive),–
N#Cc1c(-c2ccccc2)ccnc1Oc1ccccc1,–,1.58 µM (active)
CCCC1c2c(ccc3ccccc23)Oc2ccc3ccccc3c21,–,0.631 µM (active)
NC(=O)NC(=O)CSc1nnc(-c2ccco2)n1Cc1ccccc1,-15.5% (inactive),–
COc1cccc(Nc2ncc3nc(-c4cccs4)c(=O)n(-c4ccccc4)c3n2)c1,4.9% (inactive),–
COc1ccccc1-c1nc(NCCN2CCOCC2)c2ccccc2n1,-25.8% (inactive),–
CN(C)c1nc(-c2ccccc2C(F)(F)F)nc2ccccc12,-29.3% (inactive),–
COCCNC(=O)c1onc(CSc2ccc(Cl)cc2)c1C(=O)O,–,3.55 µM (active)
O=C(O)[C@@H](O)Cc1ccccn1,14.4% [at 11.4 µM] (inactive),–
CCCCSc1nnc(-c2ccc(C)cc2)n1C,–,14.1 µM (active)
O=C(c1ccc(C(F)(F)F)cc1)c1c[nH]c(C(=O)NCCCn2ccnc2)c1,–,0.631 µM (active)
CC(C)NC(=O)N1CC2(CCN(C(=O)c3ccco3)CC2)C1,-2.81% (inactive),–
COc1ccc(C(=O)N2CCC3(CCN(C)CC3)CC2)cc1,-7.06% (inactive),–
Oc1ccc([C@@H]2CNCCc3c2cc(O)c(O)c3Cl)cc1,14.3% (inactive),–

Compound,"activity, negative = inhibition",AC50
COc1ccc(/C=N/NC(=O)c2ccccc2)cc1CN1CCN(c2ccc(F)cc2)CC1,–,17.8 µM (active)
N#Cc1ccccc1NC(=O)Nc1cccs1,13% (inactive),–
O=C(Nc1ccccc1[N+](=O)[O-])C1C(c2ccccc2)=C1c1ccccc1,–,2.51 µM (active)
COc1cc2c(cc1OC)C(C(=O)Nc1ccc3c(c1)OCCO3)C(c1cccnc1)N(C)C2=O (centres undefined),-8.51% (inactive),–
NCCNCC1CCNCC1,2.44% [at 11.4 µM] (inactive),–
CCOC(=O)C1CCCN(C(=O)CCn2nc(-c3ccccc3)ccc2=O)C1 (centres undefined),-29% (inactive),–
NCCCCN,31.9% (inactive),–
Cc1noc2ncnc(Oc3ccc4ccccc4c3)c12,–,7.08 µM (active)
CC(C)CN1CCC2(CC1)CCN(S(=O)(=O)c1ccccc1)CC2,-0.341% (inactive),–
O=C1c2cccnc2C(=O)N1Cc1ccc(F)cc1,–,8.91 µM (active)
Cn1cc(/C=N/n2cnc3scc(-c4ccccc4)c3c2=O)c2ccccc21,–,8.91 µM (active)
CN(C)c1ccc(-c2cncnc2NCCN2CCOCC2)cc1,–,6.31 µM (active)
O=C(CN1C(=O)c2cccc3cccc(c23)C1=O)N1CCCCCC1,16.7% (inactive),–
COc1ccc([C@@H](C)c2cc3c(cc2O)OCO3)cc1,–,0.1 µM (active)
O=C(Nc1cccn(Cc2c(Cl)cccc2Cl)c1=O)c1ccc(Cl)cc1Cl,–,0.794 µM (active)
O=C(CCn1c(=O)[nH]c2ccsc2c1=O)Nc1ccc(F)c(F)c1,-13.9% (inactive),–
CCn1c(SCC(=O)OC)nc2sc3c(c2c1=O)CCC3,–,8.91 µM (active)
COc1ccc(S(=O)(=O)N(CCc2ccccc2)CC(=O)N2CCOCC2)cc1,–,10 µM (active)
COc1ccc(-c2nnn(CC(=O)N(CC(=O)NCCC(C)C)Cc3cccs3)n2)cc1OC,–,1.12 µM (active)
COc1ccc(Cn2c(SCc3ccccc3C)nc3cc(OC)c(OC)cc3c2=N)cc1,–,20 µM (active)
Cc1ccc(C(=O)O/N=C/c2c(Cl)n(C)c3ccccc23)cc1,–,inactive
c1ccc(-c2cccc(N3CCC4(CCNCC4)CC3)c2)cc1,-43% (inactive),–
CC(=O)NN1C(=O)c2ccc(Oc3cccc([N+](=O)[O-])c3)cc2C1=O,–,11.2 µM (active)
O=C(Nc1ccc2c(c1)OCCO2)c1cc2sccc2n1Cc1ccc(F)cc1,–,1 µM (active)

Compound,"activity, negative = inhibition",AC50
COc1ccc(C(=O)N2CCC[C@@]3(CCN(c4cccc(-c5ccccc5)c4)C3)C2)cc1,–,7.94 µM (active)
COc1ccc(-c2cc(C(=O)O)c3c(C)nn(-c4ccccn4)c3n2)cc1,-24.8% (inactive),–
COC(=O)[C@@]1(Cc2ccccc2)[C@H]2c3cc(C(=O)N4CCCC4)n(CC4CC4)c3C[C@H]2CN1C(=O)c1ccccc1,–,3.16 µM (active)
Cc1nc2ccc3nc(NC(=O)c4ccc(S(=O)(=O)N5CCOCC5)cc4)sc3c2s1,-28.8% (inactive),–
COC(=O)c1ccccc1NS(=O)(=O)c1ccc2c3c(cccc13)C(=O)N2,–,0.794 µM (active)
CCCC(=O)Nc1ccc(C(=O)Nc2cc(C(F)(F)F)ccc2Cl)cc1,–,20 µM (active)
Cn1c(=O)cc(SCC(=O)NCCN2CCN(c3ccccc3F)CC2)c2cc(Cl)ccc21,–,11.2 µM (active)
NC(=O)NC(=O)[C@H]1CCCC[C@@H]1C(=O)O,12.1% [at 11.4 µM] (inactive),–
CCOC(=O)Cc1c(C)nc2c(C#N)c[nH]n2c1=O,-24.9% (inactive),–
CC1(C)SC(=S)N(NC(=O)Nc2ccccc2)C1N(O)C(=O)Nc1ccccc1 (centres undefined),–,14.1 µM (active)
CC(NC(=O)Cc1ccc(F)cc1)c1ccccc1 (centres undefined),–,11.2 µM (active)
COc1ccc2nc(N3C(=O)CC(Cc4ccc(Cl)cc4)C3=O)sc2c1 (centres undefined),–,3.55 µM (active)
CCOc1cc(/C=C2/SC(=O)N(CC(=O)N3CCc4ccccc4C3)C2=O)ccc1OCC(=O)O,2.89% (inactive),–
COc1ccc(-c2ccc(C(=S)N3CCN(C(C)=O)CC3)o2)cc1,–,15.8 µM (active)
CCN(CC)c1ccc(SS(=O)(=O)O)cc1,–,7.08 µM (active)
CCCCN(CC)S(=O)(=O)c1ccc(C(=O)Nc2nnc(CSC)o2)cc1,-8.71% (inactive),–
NC(=O)C1=CN([C@@H]2O[C@@H](COP(=O)(O)OP(=O)(O)OC[C@@H]3O[C@H](n4cnc5c(N)ncnc54)[C@@H](OP(=O)(O)O)[C@@H]3O)[C@H](O)[C@@H]2O)C=CC1,3.48% (inactive),–
Cc1nc2cnc(N3CCN(C)CC3)nc2n(Cc2cccs2)c1=O,-6.25% (inactive),–
C[C@@H](c1ccccc1)N1C(=O)[C@H]2[C@H]3[C@H](O)[C@H](O)C/C(=N/OC[C@@H](O)COCc4ccco4)[C@H]3CC[C@@H]2C1=O,-25% [at 11.4 µM] (inactive),–
OC[C@@H]1O[C@H](O)[C@@H](Cl)[C@H](O)[C@@H]1O,27.9% (inactive),–
O=[N+]([O-])c1ccc(C2CCCC/C2=N\OCc2cccc(F)c2)c([N+](=O)[O-])c1 (centres undefined),–,7.08 µM (active)
C[C@@H](O)[C@H]1C(=O)N2C(C(=O)O)=C(S[C@@H]3CN[C@H](C(=O)N(C)C)C3)[C@H](C)[C@H]12,-28.3% [at 25.6 µM] (inactive),–
CCCn1nc2cc(C(=O)NCc3ccccc3OC)ccc2c1OCC,–,20 µM (active)
O=C1CCCC=C1[C@@H](O)CCOC(c1ccccc1)(c1ccccc1)c1ccccc1,–,0.251 µM (active)

Compound,"activity, negative = inhibition",AC50
Cc1ccccc1-c1nc(N2CCN(C)CC2)c2ccccc2n1,-8.98% (inactive),–
CN1CCN(c2ncc3nc(-c4cc(F)cc(F)c4)c(=O)n(C)c3n2)CC1,-2.58% (inactive),–
CCc1nc(SCC(=O)NNC(=O)C2CCCCC2)c2ccccc2n1,4.97% (inactive),–
Cc1ccc(S(=O)(=O)N(CC(=O)N2CCN(c3ccc(F)cc3)CC2)C2CCCCC2)cc1,–,2.82 µM (active)
CC[C@H]1C2=C3C(CC[C@H]4C(OCc5ccc(F)cc5C(F)(F)F)OC[C@](C)([C@@H]34)N(C(=O)OC(C)(C)C)C2)C(COC)C1COC (some centres undefined),8.33% (inactive),–
COc1ccc(C2=Nc3cccc4cccc(c34)N2)cc1,-28.3% (inactive),–
Cc1noc(C)c1-c1nccc(N2CCN(C)CC2)n1,-29.2% (inactive),–
O=S1(=O)C=C(Oc2ccc3ccccc3c2)c2ccccc21,–,3.55 µM (active)
C/C(CC(=O)NC1CCCC1)=N\NC(=O)Cc1cccs1,-1.91% (inactive),–
CSc1nsc(SC)c1NC(=O)Nc1ccccn1,–,7.94 µM (active)
NC(=O)C1(N2CCCCC2)CCN(C(=S)Nc2ccc(Cl)cc2)CC1,–,3.16 µM (active)
Cc1noc(C)c1-c1nc(NC2CCNCC2)c2ccccc2n1,-9.75% (inactive),–
CN(CC[C@@H](Oc1ccc(-c2ccccc2)cc1)c1ccc(F)cc1)CC(=O)O,–,6.31 µM (active)
O=C(Nc1ccc(Cl)cc1)OCc1cc(-c2ccccc2)on1,–,0.447 µM (active)
CCn1c(SCC(=O)N/N=C/C=C\c2ccccc2[N+](=O)[O-])nnc1-c1ccccc1,–,14.1 µM (active)
CCCCCCc1nc2ccccc2c(=O)n1NC(=O)c1c(O)c2c(n(CC(C)C)c1=O)CCCC2,–,5.62 µM (active)
CN1CCN2c3ncccc3Cc3ccccc3C2C1 (centres undefined),–,0.0501 µM (active)
Cc1nc2cnc(Oc3ccccc3)nc2n(C)c1=O,-44.4% (inactive),–
O=C(O)c1cc2c(cc1S(=O)(=O)O)[C@H]1[C@@H]([C@H]3[C@H]2[C@@]2(Cl)C(Cl)=C(Cl)[C@]3(Cl)C2(Cl)Cl)[C@]2(Cl)C(Cl)=C(Cl)[C@@]1(Cl)C2(Cl)Cl,-16.5% [at 11.4 µM] (inactive),–
c1ccc(Nc2nc(-c3ccc4c(c3)OCO4)nc3ccccc23)cc1,–,3.16 µM (active)
CCN1C(=O)C(CC(=O)Nc2ccc(OC)cc2)N(Cc2cccnc2)C1=S (centres undefined),–,1.26 µM (active)
COc1ccc(C(=O)N2CCC3(CCN(Cc4ccc(C#N)cc4)CC3)CC2)cc1,-41.7% (inactive),–
